Test results: the supplement of paper PMC10849652
About 8,800 targets were measured; listed, in parts, are those with a hit and a random draw of the rest. About 0.5% of all pairs of compound and target were hits.

Key:
Assay in all cases: log2 fold change, soluble protein after heating vs DMSO (PISA); higher = thermal stabilisation; K562 lysate, 10 uM; active = over 0.2 and 3.5 SD of the protein, either way, in both replicates (recomputed)
erlotinib = compound: C#Cc1cccc(Nc2ncnc3cc(OCCOC)c(OCCOC)cc23)c1 [erlotinib]
Method in brief: (§1)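 Thermal stability, expressed as log-two fold change relative to solvent controls, is given from duplicates. Crude K562 extract in PBS pH 7.4 with 1 mM MgCl2, at 1 mg/mL protein, was treated with 10 μM compound for 30 min and heated in aliquots for 3 min across 48°C-58°C. After pooling, adjustment to 0.5% NP-40 at 4°C and centrifugation at 21,000xg for 90 min, supernatant protein was measured by TMTpro 16plex LC-MS/MS with channel sums equalised.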

[1] = compound: C/C(=N\NC(=O)C1=CC(=CC=C1)S(=O)(=O)N2CCOCC2)/C3=C(C=CC(=C3)Cl)O
Method in brief: as §1

[2] = compound: C1=CC(=CC=C1C2=NC3=C(N2)C=C(C=C3)C(=O)N)OC4=CC=C(C=C4)Cl
Method in brief: as §1

[3] = compound: C1=CC2=C(C=CC(=C2)/C=C\3/C(=O)NC(=NCC4=CC=CS4)S3)N=C1
Method in brief: as §1

[4] = compound: C1=CC2=NC=CN=C2C=C1/C=C/3\C(=O)NC(=O)S3
Method in brief: as §1

[5] = compound: C1=CC=C(C=C1)C2=NC(=C(N2)C3=CC=NC=C3)C4=CC(=C(C=C4)Cl)O
Method in brief: as §1

[6] = compound: C1=CC=C2C(=C1)C3=NNC4=CC=CC(=C43)C2=O
Method in brief: as §1

[7] = compound: C1CCN(C1)C(=O)NC2=CC=CC(=C2)NC3=NC=C(C(=N3)NCCC4=CN=CN4)Br
Method in brief: as §1

[8] = compound: C1CN(CCC1(CC2=CC=C(C=C2)Cl)N)C3=NC=NC4=C3C=CN4
Method in brief: as §1

IRAK-1-4 Inhibitor I = compound: C1COCCN1CCN2C3=CC=CC=C3N=C2NC(=O)C4=CC(=CC=C4)[N+](=O)[O-] [IRAK-1-4 Inhibitor I]
Method in brief: as §1

ibrutinib = compound: C=CC(=O)N1CCC[C@@H](n2nc(-c3ccc(Oc4ccccc4)cc3)c3c(N)ncnc32)C1 [ibrutinib]
Method in brief: as §1

[9] = compound: CC(=O)c1cnc2ccc(-c3cc(Cl)c(O)c(Cl)c3)nc2c1N[C@H]1CC[C@H](CN(C)C)CC1
Method in brief: as §1

ralimetinib = compound: CC(C)(C)Cn1c(N)nc2ccc(-c3[nH]c(C(C)(C)C)nc3-c3ccc(F)cc3)nc21 [ralimetinib]
Method in brief: as §1

[10] = compound: CC(C)(O)CC(=O)NCCn1ccc2ncnc(Nc3ccc(Oc4cccc(C(F)(F)F)c4)c(Cl)c3)c21
Method in brief: as §1

[11] = compound: CC(C)C1=C2N=C(C=C(N2N=C1)NCC3=CC=CC=C3)NCCCCCCN
Method in brief: as §1

[12] = compound: CC1=C(C=C(C=C1)NC(=O)C2=CC(=CC=C2)C(C)(C)C#N)NC3=CC4=C(C=C3)N=CN(C4=O)C
Method in brief: as §1

[13] = compound: CC1=C(C=C(C=C1)NC(=O)C2=CC(=CC=C2)N(C)C)NC(=O)C3=CC=C(C=C3)O
Method in brief: as §1

[14] = compound: CC1=CC=C(C=C1)SC2=C3C=C(SC3=CN=C2)C(=O)N
Method in brief: as §1

[15] = compound: CC1=C(C(CC(=O)N1)C2=CC=C(C=C2)C(F)(F)F)C(=O)NC3=C(C=C4C(=C3)C=NN4)F
Method in brief: as §1

[16] = compound: CC1=C(C2=C(C=C1)C(=O)C3=CC=CC=C3N2CCCN)C
Method in brief: as §1

Measured: log2 fold change

TMEM177 (UniProt Q53S58)
Chain of UniProt Q53S58 (Q53S58 whole entry, looked up): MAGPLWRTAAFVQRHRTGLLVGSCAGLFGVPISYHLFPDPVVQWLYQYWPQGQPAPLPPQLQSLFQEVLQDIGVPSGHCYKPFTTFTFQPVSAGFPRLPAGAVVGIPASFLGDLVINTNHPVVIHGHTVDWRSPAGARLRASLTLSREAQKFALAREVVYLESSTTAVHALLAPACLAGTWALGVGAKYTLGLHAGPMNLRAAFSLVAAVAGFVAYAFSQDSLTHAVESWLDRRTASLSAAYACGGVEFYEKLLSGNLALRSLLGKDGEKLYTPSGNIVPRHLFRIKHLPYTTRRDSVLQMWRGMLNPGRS
inactive: erlotinib 0.042 | [1] 0.06 | [2] -0.042 | [3] 0.016 | [4] -0.019 | [5] -0.054 | [6] 0.148 | [7] 0.019 | [8] 0.005 | IRAK-1-4 Inhibitor I 0 | ibrutinib 0.079 | [9] -0.022 | ralimetinib -0.287 | [11] 0.007 | [12] -0.03 | [13] 0.032 | [14] -0.005
active: [10] -0.311

TMEM167B (UniProt Q9NRX6)
Chain of UniProt Q9NRX6 (Q9NRX6 whole entry, looked up): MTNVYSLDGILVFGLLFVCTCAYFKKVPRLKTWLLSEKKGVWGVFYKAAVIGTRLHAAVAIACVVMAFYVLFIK
inactive: erlotinib -0.061 | [1] -0.016 | [2] -0.006 | [3] -0.042 | [4] -0.044 | [5] -0.002 | [6] 0.013 | [7] -0.056 | [8] 0.036 | IRAK-1-4 Inhibitor I -0.014 | ibrutinib 0.019 | [9] -0.02 | ralimetinib 0.015 | [10] 0.001 | [11] -0.02 | [15] -0.058 | [12] 0.021 | [13] 0.035 | [14] -0.033

TUBB4A (UniProt M0QYM7)
inactive: erlotinib -0.017 | [1] -0.063 | [2] 0.071 | [3] -0.015 | [4] -0.322 | [5] 0.044 | [6] -0.097 | [7] -0.038 | [8] -0.027 | IRAK-1-4 Inhibitor I 0.025 | ibrutinib 0.092 | [9] 0.049 | ralimetinib 0.103 | [10] -0.117 | [11] 0.005 | [15] -0.102 | [12] 0.13 | [13] 0.102 | [14] 0.024

TRIP12 isoform 2 (UniProt Q14669)
inactive: erlotinib 0.034 | [1] 0.013 | [2] -0.014 | [3] 0.004 | [4] 0.024 | [5] -0.027 | [6] -0.02 | [7] 0.019 | [8] -0.021 | IRAK-1-4 Inhibitor I -0.032 | ibrutinib 0 | [9] -0.031 | ralimetinib 0.109 | [10] 0.044 | [11] -0.028 | [15] -0.004 | [16] 0.066 | [12] 0.058 | [13] -0.012 | [14] 0.031

UCHL5 (UniProt Q5LJA9)
inactive: erlotinib -0.052 | [1] 0.084 | [2] 0.005 | [3] -0.024 | [4] -0.032 | [5] 0.016 | [6] -0.045 | [7] 0.035 | [8] 0.006 | IRAK-1-4 Inhibitor I 0.054 | ibrutinib 0.009 | [9] 0.078 | ralimetinib -0.007 | [10] -0.113 | [11] 0.044 | [16] 0 | [12] 0.012 | [13] 0.035 | [14] 0.01

UBL4A (UniProt P11441)
Chain of UniProt P11441 (P11441 whole entry, looked up): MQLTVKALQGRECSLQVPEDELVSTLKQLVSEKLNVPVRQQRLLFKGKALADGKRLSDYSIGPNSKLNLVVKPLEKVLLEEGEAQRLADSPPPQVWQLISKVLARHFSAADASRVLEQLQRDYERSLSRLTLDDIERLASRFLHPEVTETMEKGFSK
inactive: erlotinib -0.04 | [1] 0.014 | [2] -0.069 | [3] 0.005 | [4] 0.087 | [5] 0.021 | [6] 0.04 | [7] 0.024 | [8] -0.028 | IRAK-1-4 Inhibitor I -0.042 | ibrutinib 0.056 | [9] 0.055 | ralimetinib 0 | [10] 0.049 | [11] 0.009 | [15] -0.023 | [16] -0.02 | [12] -0.044 | [13] -0.002 | [14] 0.025

TMEM263 (UniProt Q8WUH6)
inactive: erlotinib -0.114 | [1] -0.104 | [2] 0.273 | [3] -0.119 | [4] -0.022 | [5] -0.05 | [6] -0.012 | [7] -0.006 | [8] 0.095 | IRAK-1-4 Inhibitor I 0.026 | ibrutinib -0.04 | [9] -0.003 | ralimetinib -0.037 | [10] -0.174 | [11] -0.002 | [15] 0.349 | [16] 0.049 | [12] -0.058 | [13] 0.004 | [14] -0.079

UBE3B (UniProt Q7Z3V4)
Chain of UniProt Q7Z3V4 (Q7Z3V4 whole entry, looked up): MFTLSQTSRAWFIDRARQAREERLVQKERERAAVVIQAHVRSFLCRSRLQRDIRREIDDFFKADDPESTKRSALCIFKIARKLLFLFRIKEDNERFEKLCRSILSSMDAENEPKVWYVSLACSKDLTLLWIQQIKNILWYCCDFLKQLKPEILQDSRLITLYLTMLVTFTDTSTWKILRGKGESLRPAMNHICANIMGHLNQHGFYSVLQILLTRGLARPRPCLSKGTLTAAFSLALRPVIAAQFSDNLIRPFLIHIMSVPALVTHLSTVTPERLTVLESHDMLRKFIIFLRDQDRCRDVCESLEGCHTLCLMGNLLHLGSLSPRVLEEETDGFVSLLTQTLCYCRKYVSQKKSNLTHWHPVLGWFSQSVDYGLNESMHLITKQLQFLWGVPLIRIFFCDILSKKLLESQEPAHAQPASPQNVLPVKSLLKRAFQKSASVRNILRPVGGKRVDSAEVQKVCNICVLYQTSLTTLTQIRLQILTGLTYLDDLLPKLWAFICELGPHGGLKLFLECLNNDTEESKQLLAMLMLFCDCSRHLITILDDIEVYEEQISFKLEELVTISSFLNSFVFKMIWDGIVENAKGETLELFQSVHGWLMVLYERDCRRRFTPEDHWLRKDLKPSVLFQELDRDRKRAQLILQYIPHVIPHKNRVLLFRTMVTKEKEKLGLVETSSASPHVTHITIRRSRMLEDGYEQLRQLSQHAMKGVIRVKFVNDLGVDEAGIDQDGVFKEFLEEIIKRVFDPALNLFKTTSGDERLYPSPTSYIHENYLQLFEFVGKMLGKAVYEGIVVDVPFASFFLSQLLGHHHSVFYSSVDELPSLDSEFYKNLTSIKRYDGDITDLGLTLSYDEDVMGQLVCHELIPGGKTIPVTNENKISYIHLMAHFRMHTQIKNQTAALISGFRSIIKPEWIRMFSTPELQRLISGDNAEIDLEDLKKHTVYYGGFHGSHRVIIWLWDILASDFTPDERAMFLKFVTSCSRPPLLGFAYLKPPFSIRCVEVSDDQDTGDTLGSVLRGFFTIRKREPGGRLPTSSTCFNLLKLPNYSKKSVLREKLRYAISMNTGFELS
inactive: erlotinib -0.14 | [1] -0.218 | [2] -0.3 | [3] 0.056 | [4] 0.142 | [5] 0.011 | [6] -0.022 | [7] -0.04 | [8] -0.12 | IRAK-1-4 Inhibitor I 0.019 | ibrutinib 0.041 | [9] 0.019 | ralimetinib 0.02 | [10] -0.074 | [11] -0.112 | [15] 0.068 | [16] 0 | [12] -0.004 | [13] -0.022 | [14] 0.023

TTLL12 (UniProt V9GY16)
inactive: erlotinib 0.144 | [1] 0.13 | [2] -0.193 | [3] -0.05 | [4] 0.074 | [5] -0.061 | [6] -0.072 | [7] -0.167 | [8] 0.128 | IRAK-1-4 Inhibitor I 0.229 | ibrutinib -0.32 | ralimetinib -0.339 | [10] -0.165 | [11] -0.333 | [12] 0.031 | [13] -0.009

UBIAD1 (UniProt Q9Y5Z9)
Chain of UniProt Q9Y5Z9 (Q9Y5Z9 whole entry, looked up): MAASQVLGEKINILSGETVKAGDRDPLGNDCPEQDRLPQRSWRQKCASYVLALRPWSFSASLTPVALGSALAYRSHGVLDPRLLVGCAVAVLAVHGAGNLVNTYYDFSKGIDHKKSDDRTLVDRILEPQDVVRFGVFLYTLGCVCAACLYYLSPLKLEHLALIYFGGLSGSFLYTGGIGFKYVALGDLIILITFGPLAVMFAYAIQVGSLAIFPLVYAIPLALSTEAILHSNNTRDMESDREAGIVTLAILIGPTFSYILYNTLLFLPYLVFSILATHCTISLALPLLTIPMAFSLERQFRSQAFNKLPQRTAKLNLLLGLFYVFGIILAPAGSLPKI
active: [6] 0.46
inactive: erlotinib 0.013 | [1] 0.16 | [2] -0.128 | [3] 0.092 | [5] 0.249 | [7] 0.023 | [8] 0.057 | IRAK-1-4 Inhibitor I -0.042 | [9] -0.012 | ralimetinib 0.01 | [10] 0.007 | [11] 0.067 | [15] -0.159 | [16] -0.049 | [12] 0.088 | [13] 0.012 | [14] 0.009

TTC27 (UniProt Q6P3X3)
inactive: erlotinib 0.017 | [1] 0.018 | [2] -0.043 | [3] 0.004 | [4] 0.007 | [5] -0.014 | [6] -0.028 | [7] -0.015 | [8] 0.006 | IRAK-1-4 Inhibitor I -0.013 | ibrutinib -0.025 | [9] 0.017 | ralimetinib -0.012 | [10] 0.046 | [11] 0.02 | [15] 0 | [16] -0.011 | [12] -0.012 | [13] 0.034 | [14] 0.042

TFAP4 (UniProt Q01664)
Chain of UniProt Q01664 (Q01664 whole entry, looked up): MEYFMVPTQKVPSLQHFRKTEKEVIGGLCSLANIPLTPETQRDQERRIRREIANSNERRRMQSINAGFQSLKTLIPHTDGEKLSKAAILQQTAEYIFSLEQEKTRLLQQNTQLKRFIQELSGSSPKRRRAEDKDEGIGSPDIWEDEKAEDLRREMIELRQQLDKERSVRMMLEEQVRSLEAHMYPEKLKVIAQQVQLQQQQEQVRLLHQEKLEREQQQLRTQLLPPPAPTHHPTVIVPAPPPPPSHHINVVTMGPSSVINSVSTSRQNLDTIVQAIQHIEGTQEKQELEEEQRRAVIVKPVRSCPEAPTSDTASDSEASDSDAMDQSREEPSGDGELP
inactive: erlotinib -0.063 | [1] -0.042 | [2] 0.017 | [3] -0.025 | [4] 0.018 | [5] -0.09 | [6] 0.055 | [7] 0.135 | [8] -0.016 | IRAK-1-4 Inhibitor I -0.061 | ibrutinib 0.057 | [9] 0.141 | ralimetinib 0.004 | [10] -0.26 | [11] -0.109 | [15] 0.046 | [12] 0.058 | [13] 0.038 | [14] 0.07

TESC (UniProt Q96BS2)
Chain of UniProt Q96BS2 (Q96BS2 whole entry, looked up): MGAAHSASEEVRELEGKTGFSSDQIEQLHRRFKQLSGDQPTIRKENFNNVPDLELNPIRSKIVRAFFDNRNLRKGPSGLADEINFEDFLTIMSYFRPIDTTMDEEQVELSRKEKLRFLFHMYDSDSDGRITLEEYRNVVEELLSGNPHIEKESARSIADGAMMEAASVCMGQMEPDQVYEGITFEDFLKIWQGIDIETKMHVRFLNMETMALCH
inactive: erlotinib -0.043 | [1] 0.042 | [2] 0.03 | [3] 0.074 | [4] -0.042 | [5] -0.006 | [6] 0.036 | [7] 0.003 | [8] 0.04 | IRAK-1-4 Inhibitor I -0.003 | ibrutinib 0.065 | [9] -0.029 | ralimetinib 0.005 | [10] 0.056 | [11] -0.055 | [15] 0.043 | [16] 0.015 | [12] 0 | [13] -0.013 | [14] -0.077

THEMIS2 (UniProt Q5TEJ8)
Chain of UniProt Q5TEJ8 (Q5TEJ8 whole entry, looked up): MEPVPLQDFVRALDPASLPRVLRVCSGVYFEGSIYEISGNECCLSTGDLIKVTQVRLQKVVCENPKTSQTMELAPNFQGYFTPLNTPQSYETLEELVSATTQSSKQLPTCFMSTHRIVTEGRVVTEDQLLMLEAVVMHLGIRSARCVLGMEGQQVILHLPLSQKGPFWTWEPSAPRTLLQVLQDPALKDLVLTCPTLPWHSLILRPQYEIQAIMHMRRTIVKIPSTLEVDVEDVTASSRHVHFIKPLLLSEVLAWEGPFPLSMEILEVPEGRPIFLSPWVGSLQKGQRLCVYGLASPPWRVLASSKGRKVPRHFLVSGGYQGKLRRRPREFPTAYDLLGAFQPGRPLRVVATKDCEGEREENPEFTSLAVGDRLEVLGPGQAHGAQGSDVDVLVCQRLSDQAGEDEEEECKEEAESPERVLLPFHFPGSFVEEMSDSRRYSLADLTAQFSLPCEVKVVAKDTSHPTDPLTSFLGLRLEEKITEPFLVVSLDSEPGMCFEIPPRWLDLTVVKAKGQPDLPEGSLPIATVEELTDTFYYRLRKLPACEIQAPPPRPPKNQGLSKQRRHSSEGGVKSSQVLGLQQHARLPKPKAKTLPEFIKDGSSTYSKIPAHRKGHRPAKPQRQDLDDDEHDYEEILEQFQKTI
inactive: erlotinib -0.035 | [1] 0.006 | [2] 0.004 | [3] 0.036 | [4] 0.031 | [5] -0.041 | [6] -0.024 | [7] -0.02 | [8] 0.042 | IRAK-1-4 Inhibitor I 0.031 | ibrutinib 0.029 | [9] -0.038 | ralimetinib 0.059 | [10] -0.037 | [11] -0.009 | [15] 0.029 | [16] -0.051 | [12] -0.023 | [13] -0.042 | [14] 0.126

TUBAL3 (UniProt A6NHL2)
Chain of UniProt A6NHL2 (A6NHL2 whole entry, looked up): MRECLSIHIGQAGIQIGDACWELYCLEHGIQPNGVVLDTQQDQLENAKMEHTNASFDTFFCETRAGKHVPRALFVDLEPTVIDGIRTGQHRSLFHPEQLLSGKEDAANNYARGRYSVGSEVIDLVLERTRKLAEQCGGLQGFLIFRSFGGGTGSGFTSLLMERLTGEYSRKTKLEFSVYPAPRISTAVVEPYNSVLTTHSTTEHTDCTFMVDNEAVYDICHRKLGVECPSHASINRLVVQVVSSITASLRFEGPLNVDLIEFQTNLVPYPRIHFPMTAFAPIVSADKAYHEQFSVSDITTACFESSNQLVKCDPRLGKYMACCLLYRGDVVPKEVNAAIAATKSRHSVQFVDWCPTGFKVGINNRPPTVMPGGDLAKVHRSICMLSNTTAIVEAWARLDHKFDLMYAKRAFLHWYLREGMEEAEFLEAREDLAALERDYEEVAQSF
inactive: erlotinib -0.018 | [1] -0.01 | [2] -0.076 | [3] -0.114 | [4] -0.004 | [5] -0.011 | [6] -0.134 | [7] -0.025 | [8] 0.037 | IRAK-1-4 Inhibitor I 0.078 | ibrutinib 0.002 | [9] -0.071 | ralimetinib 0.056 | [10] -0.145 | [11] 0.116 | [15] -0.009 | [16] -0.008 | [13] -0.119 | [14] 0.025

TJP1 (UniProt G3V1L9)
inactive: erlotinib 0.169 | [1] 0.199 | [2] 0.087 | [3] -0.119 | [4] -0.068 | [5] 0.014 | [6] 0.063 | IRAK-1-4 Inhibitor I 0.047 | ibrutinib 0.024 | ralimetinib 0.075 | [10] -0.014 | [11] -0.025 | [15] -0.041 | [16] 0.022 | [12] -0.017 | [13] -0.041

TTK (UniProt P33981)
Chain of UniProt P33981 (P33981 whole entry, looked up): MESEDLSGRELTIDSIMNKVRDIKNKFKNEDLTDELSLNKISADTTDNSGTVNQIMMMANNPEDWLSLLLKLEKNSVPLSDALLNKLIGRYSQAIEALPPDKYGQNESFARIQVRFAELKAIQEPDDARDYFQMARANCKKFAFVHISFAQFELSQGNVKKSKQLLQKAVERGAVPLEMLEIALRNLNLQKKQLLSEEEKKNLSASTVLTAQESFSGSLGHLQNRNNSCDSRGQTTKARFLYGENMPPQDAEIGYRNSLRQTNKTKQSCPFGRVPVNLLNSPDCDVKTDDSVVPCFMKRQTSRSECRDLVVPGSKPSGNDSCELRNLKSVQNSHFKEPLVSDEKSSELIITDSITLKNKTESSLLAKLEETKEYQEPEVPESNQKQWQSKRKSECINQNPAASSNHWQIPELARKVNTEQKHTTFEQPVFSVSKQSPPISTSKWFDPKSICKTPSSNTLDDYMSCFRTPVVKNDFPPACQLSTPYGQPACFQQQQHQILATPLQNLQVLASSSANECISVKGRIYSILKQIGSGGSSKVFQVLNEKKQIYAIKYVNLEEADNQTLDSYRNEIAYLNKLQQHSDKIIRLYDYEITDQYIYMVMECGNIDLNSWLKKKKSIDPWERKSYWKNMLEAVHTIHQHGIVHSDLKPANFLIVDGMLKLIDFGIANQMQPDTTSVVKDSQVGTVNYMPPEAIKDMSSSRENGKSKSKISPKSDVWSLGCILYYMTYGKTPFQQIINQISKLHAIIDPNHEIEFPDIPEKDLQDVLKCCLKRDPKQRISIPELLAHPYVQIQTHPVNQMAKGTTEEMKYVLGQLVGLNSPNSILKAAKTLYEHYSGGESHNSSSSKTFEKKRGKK
inactive: erlotinib -0.032 | [1] -0.1 | [2] 0.09 | [3] -0.034 | [4] 0.004 | [5] 0.039 | [6] 0.258 | [7] 0.054 | [8] -0.039 | IRAK-1-4 Inhibitor I -0.032 | ibrutinib 0.008 | [9] 0.111 | ralimetinib 0.025 | [10] -0.036 | [11] 0.001 | [15] 0.018 | [16] -0.008 | [12] -0.011 | [13] 0.017 | [14] 0.013
